Here are results for 21 compounds from PubChem BioAssay (NCI).

The nature of assay [1]: NCI Yeast Anticancer Drug Screen. Data for the rad50 strain (AID 155).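 Further: 0% = growth of vehicle-only cultures of the same strain.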 The following applies: S. cerevisiae rad50 strain growth inhibition; at 50.0 µM; active compounds read high. The method, boiled down: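 Inhibition values express reduced yeast growth in compound-treated cultures relative to vehicle-treated controls.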
Assay [2] is described as follows: NCI Yeast Anticancer Drug Screen. Data for the mec2-1 strain (AID 157). As to conditions: S. cerevisiae mec2-1 strain, at 50.0 µM, active compounds read high. The method, boiled down: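 Test agents were screened against the mec2-1 yeast strain, with defined DNA repair or cell cycle alteration. Growth was scored as inhibition against vehicle-only controls.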
Assay [3] is described as follows: NCI Yeast Anticancer Drug Screen. Data for the sgs1 mgt1 strain (AID 161).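 Further: 0% = growth of cultures given vehicle only.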 The following applies: S. cerevisiae sgs1 mgt1 strain, at 50.0 µM, active compounds read high. The method, boiled down:
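Mutant yeast exposed to compound; growth scored against vehicle-only wells.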

The nature of assay [4]: NCI Yeast Anticancer Drug Screen. Data for the cln2 rad14 strain (AID 165).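 Further: 0% = growth equal to vehicle treated cultures.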 As to conditions: S. cerevisiae cln2 rad14 strain, at 50.0 µM, active compounds read high. The method, boiled down: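 Growth of compound-exposed yeast (cln2 rad14 genotype) measured and expressed as inhibition relative to vehicle.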
Assay [5] is described as follows: NCI Yeast Anticancer Drug Screen. Data for the bub3 strain (AID 167). The following applies: S. cerevisiae bub3 mutant strain, at 50.0 µM, active compounds read high. In a few lines: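 Steps: expose the mutant yeast strain to compound; grow alongside vehicle-treated cultures; measure growth; express inhibition against the vehicle cultures.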
Assay [6] can be described thus: NCI Yeast Anticancer Drug Screen. Data for the mlh1 rad18 strain (AID 175). As to conditions: S. cerevisiae mlh1 rad18 strain growth inhibition; at 50.0 µM; active compounds read high. The method, boiled down: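 In this whole-cell yeast screen, a strain with altered DNA damage repair is challenged with compound, and its growth is measured against matched vehicle-treated controls.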

Structures are written as SMILES. About 79,000 compounds went through this panel and 15% of them were active in at least one assay; those are over-represented in the sample as a whole. Values without a mark were called inactive. The source made the active and inactive calls. No stated cut-off is given here; in the data, active means growth inhibition above about 70%; inactive means the rest.

On to `CCOC(=O)c1ccc(NCc2nc3ccccc3nc2C)cc1`, for which the growth inhibition in assay [1] was -17.8%; in assay [2], -4%; in assay [3], -18%; in assay [4], -29.1%; in assay [5] it was 1.95%; in assay [6] it was -19.2%.
Regarding `CC1COC(c2ccc(C(C)C)cc2)O1` (stereo unspecified), the growth inhibition is 7.5% in assay [1]; 0.35% in assay [2]; 0.25% in assay [3]; -8.9% in assay [4]; 0.55% in assay [5]; -4.4% in assay [6].
With `COc1cccc2c1CC/C(=C\c1ccccn1)C2=O`, the growth inhibition in assay [1] was 98.5% (active); in assay [2] it was 99.1% (active); in assay [3], 98.9% (active); in assay [4], 97.8% (active); in assay [5], 98.8% (active); in assay [6], 99.2% (active).
As for `CCCNC(C)=O`, the growth inhibition in assay [1] is 12.2%; in assay [2], -26.1%; in assay [3], -24.9%; in assay [4], -27.1%; in assay [5], -8.55%; in assay [6], -1.25%.
`CC(=O)Nc1ccc(S(=O)(=O)NNC(=O)C(=O)Nc2cccc(Cl)c2)cc1`: the growth inhibition was -12.5% in assay [1]; -21.4% in assay [2]; -18.2% in assay [3]; 16.4% in assay [4]; -0.1% in assay [5]; -1.6% in assay [6].
As to `CCOC(=O)c1c(C)c(C(C)=O)c2ccccn12`, the growth inhibition in assay [1] was -18.2%; in assay [2], -17.4%; in assay [3], -19.9%; in assay [4] it was -26.6%; in assay [5] it was 5.4%; in assay [6] it was -2.7%.
For the compound `CCCC12C=C(OC)C(=O)C=C1OC(c1cc(OC)c(OC)c(OC)c1)C2C` (stereo unspecified), the growth inhibition in assay [1] is -14.8%; in assay [2], -23.4%; in assay [3], -18.8%; in assay [4], -4.45%; in assay [5], -6.8%; in assay [6], -13.4%.
For the compound `Cc1cc(C)c(-c2no/c(=N\S(=O)(=O)c3ccc(Cl)cc3)o2)c(C)c1`, the growth inhibition in assay [1] is -10%; in assay [2] it was -4.1%; in assay [3] it was 0.75%; in assay [4], 26%; in assay [5], -13.1%; in assay [6], 3.85%.
With `CN(C)CCCN1C=CC(=C2C(=O)c3ccccc3C2=O)C=C1`, the growth inhibition in assay [1] was 3.1%; in assay [2], 20.8%; in assay [3], 10.3%; in assay [4] it was 34.9%; in assay [5], 8.5%; in assay [6] it was -0.95%.
On to `N/N=C1\CC(=O)NC(=O)N1`, for which the growth inhibition in assay [1] is -2.15%; in assay [2] it was -11.1%; in assay [3], 1.9%; in assay [4], 1.8%; in assay [5] it was 3.05%; in assay [6], 0.05%.
As for `COC(=O)Cc1nn2c(nc1=O)sc1ccc3ccccc3c12`, the growth inhibition is -16.7% in assay [1]; -3.05% in assay [2]; 3.3% in assay [3]; 1.25% in assay [4]; -3.8% in assay [5]; -17.2% in assay [6].
For the compound `Nc1cc(Cl)c(I)c(Cl)c1`, the growth inhibition in assay [1] was -4.5%; in assay [2], -29.6%; in assay [3] it was 5.05%; in assay [4], 10.2%; in assay [5] it was -2.15%; in assay [6], 14.4%.
As for `COC(=O)C1C(=C(c2ccccc2)c2ccccc2)C1c1ccccc1` (stereo unspecified), the growth inhibition in assay [1] was -1.75%; in assay [2], -15.2%; in assay [3], -11.8%; in assay [4], -11.4%; in assay [5] it was 6.85%; in assay [6], -8.7%.
On to `NC(=O)c1cc[cH-]c1.[Fe+2].c1cc[cH-]c1`, for which the growth inhibition is -10.1% in assay [1]; 9% in assay [2]; -4.75% in assay [3]; -2.05% in assay [4]; 5.35% in assay [5]; 12.9% in assay [6].
`CC1CCC(=O)CN1Cc1ccccc1` (stereo unspecified): the growth inhibition in assay [1] was 5.95%; in assay [2] it was 4.45%; in assay [3], 9.45%; in assay [4] it was -11.6%; in assay [5] it was 22.4%; in assay [6], 4.85%.
Regarding `Cc1cc(C)nc(N)c1`, the growth inhibition in assay [1] was 3.75%; in assay [2] it was -11.8%; in assay [3] it was -0.4%; in assay [4], -21.8%; in assay [5], -3.25%; in assay [6] it was 3.05%.
Consider `CCOC(=O)C1=C(C)N(NC(=O)Nc2ccccc2)C2(N)N(NC(=O)Nc3ccccc3)C(C)=C(C(=O)OCC)C12C(=O)OCC` (stereo unspecified), for which the growth inhibition is -28.1% in assay [1]; -44.5% in assay [2]; -42% in assay [3]; -20.7% in assay [4]; -7.6% in assay [5]; -15.8% in assay [6].
Turning to `Clc1ccc(-c2nc3ccccc3cc2N2CCCCC2)cc1`, the growth inhibition in assay [1] is 26.4%; in assay [2] it was 1.45%; in assay [3] it was 12.3%; in assay [4], -38.5%; in assay [5], -1.15%; in assay [6], -7.7%.
Regarding `C=CCOC(=O)C1(O)c2ccccc2NC(=S)N1CC=C` (stereo unspecified), the growth inhibition in assay [1] was 1.35%; in assay [2], 7.4%; in assay [3], 5.2%; in assay [4], 6.9%; in assay [5], 10.3%; in assay [6], -0.8%.
With `O=C1c2cc([N+](=O)[O-])cc3cc([N+](=O)[O-])cc(c23)C(=O)N1CCNCCNCCNCCN1C(=O)c2cc([N+](=O)[O-])cc3cc([N+](=O)[O-])cc(c23)C1=O`, the growth inhibition is 85.1% (active) in assay [1]; 90.4% (active) in assay [2]; 91.5% (active) in assay [3]; 90.8% (active) in assay [4]; 89% (active) in assay [5]; 86.1% (active) in assay [6].
As for `CCN(CC)CCOC(=O)C(S)(c1ccccc1)C1CCCCC1` (stereo unspecified), the growth inhibition was 13.8% in assay [1]; -7.3% in assay [2]; 1% in assay [3]; -12.8% in assay [4]; -12.7% in assay [5]; 16.9% in assay [6].
